Here are results for 36 compounds from PubChem BioAssay (NCATS).

Where “and” joins values, the source holds several entries; their conditions need not be identical. Equal values may be shown once. Inconclusive results are not listed. Values without a mark were called inactive. Calls of active or inactive are those of the source. Unless noted, calls follow the shape of the dose curve; as a rule, active = well fitted curve in the direction sought with a large enough effect; inconclusive = small, poorly fitted or top-dose-only effect, or another doubt; inactive = no such curve, though single readings can be large; an effect the other way counts as inactive or inconclusive.

In assay [1] the target is Calcium and integrin-binding protein 1 (Homo sapiens) (UniProt Q99828). Briefly: Primary qHTS for Identification of Calcium Integrin Binding Protein 1 (CIB1) Competitor (AID 1508620). Also: potency is read from the fitted curve at half-maximal effect. The procedure, abridged: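 CIB1-GST (1 uM final) and compound incubated 15 min at room temperature before adding FITC-alphaIIb peptide tracer (100 nM final). Competition for binding read by fluorescence polarization (ex 480, em 540) after another 15 min at room temperature.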
Background: Quantitative high-throughput screening tests each substance at several concentrations.

The nature of assay [2]: A High-Content qHTS Against Drug Library for the Identification of Small Molecules that Inhibit DYT1 Early Onset Primary Dystonia-Associated Cell Pathology (AID 1645839; calls by dose curve; also: series mostly up to about 46 µM). The gist of the method: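 In this high-content image screen, delE TorsinA mislocalization in inducible Flp-In 293 cells is scored as %pathology, with cell count serving as the counterscreen. Compound exposure lasts 48 h under tetracycline induction in reduced-serum medium.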

Assay [3] deals with Cytochrome P450 2D6 (Homo sapiens) (UniProt P10635). Briefly: Cytochrome P450 family 2 subfamily D member 6 (CYP2D6) small molecule antagonists: luciferase biochemical (cell-free) qHTS assay (AID 1645840; active = well fitted curve in the direction sought with a large enough effect in the repeat runs; an effect the other way counts as inactive or inconclusive; also: nearly all actives have a fitted effect of over 55% in size; also: potency is read from the fitted curve at half-maximal effect). The gist of the method:
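P450-Glo luminescent screen: recombinant CYP2D6 enzyme–proluciferin substrate mix preincubated with compound 10 min at room temperature, then NADPH regeneration added for 1 h at room temperature. Detection reagent added for 20 min; luciferin light read as relative luminescence units.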

Assay [4] is described as follows: Primary qHTS for small molecule stabilizers of the endoplasmic reticulum resident proteome: Secreted ER Calcium Modulated Protein (SERCaMP) assay (AID 1508630). The gist of the method:
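GLuc-SERCaMP-expressing SH-SY5Y cells, pretreated 16 h with compound, are challenged with thapsigargin to empty ER calcium stores; after 4 h, coelenterazine is added directly to the medium and luminescence is imaged.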

Assay [5] deals with Cytochrome P450 2C9 (Homo sapiens) (UniProt P11712). As to the kind of experiment: Cytochrome P450 family 2 subfamily C member 9 (CYP2C9) small molecule antagonists: luciferase biochemical (cell-free) qHTS assay (AID 1645842; active = well fitted curve in the direction sought with a large enough effect in the repeat runs; an effect the other way counts as inactive or inconclusive; also: nearly all actives have a fitted effect of over 55% in size; also: potency is read from the fitted curve at half-maximal effect). The gist of the method:
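Luminescence, after 20 min with luciferin detection reagent, reflected CYP2C9 turnover during a 1 h NADPH-driven reaction at 37C. Enzyme-substrate mix contained 0.4% bovine serum albumin and was preincubated with compound 10 min at room temperature.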

Sequence of Calcium and integrin-binding protein 1 (Homo sapiens) (Q99828 whole entry, looked up): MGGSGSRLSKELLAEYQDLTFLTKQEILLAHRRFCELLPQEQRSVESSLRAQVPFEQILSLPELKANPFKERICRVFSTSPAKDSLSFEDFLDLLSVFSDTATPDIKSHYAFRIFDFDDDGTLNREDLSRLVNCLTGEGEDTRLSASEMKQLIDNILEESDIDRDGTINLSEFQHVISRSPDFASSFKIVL
Sequence of Cytochrome P450 2D6 (Homo sapiens) (P10635 whole entry, looked up): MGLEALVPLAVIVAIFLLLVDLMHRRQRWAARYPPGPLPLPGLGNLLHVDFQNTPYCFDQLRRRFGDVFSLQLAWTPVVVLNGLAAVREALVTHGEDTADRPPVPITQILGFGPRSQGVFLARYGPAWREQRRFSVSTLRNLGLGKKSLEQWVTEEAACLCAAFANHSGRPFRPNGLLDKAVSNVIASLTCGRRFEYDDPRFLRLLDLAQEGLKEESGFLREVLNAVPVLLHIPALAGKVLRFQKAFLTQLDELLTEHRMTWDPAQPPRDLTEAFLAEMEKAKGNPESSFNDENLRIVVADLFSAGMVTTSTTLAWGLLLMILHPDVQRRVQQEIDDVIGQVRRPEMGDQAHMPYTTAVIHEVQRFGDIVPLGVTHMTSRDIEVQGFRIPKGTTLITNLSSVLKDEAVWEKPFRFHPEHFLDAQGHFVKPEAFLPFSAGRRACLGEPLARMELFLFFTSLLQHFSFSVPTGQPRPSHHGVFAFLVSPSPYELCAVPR
Sequence of Cytochrome P450 2C9 (Homo sapiens) (P11712 whole entry, looked up): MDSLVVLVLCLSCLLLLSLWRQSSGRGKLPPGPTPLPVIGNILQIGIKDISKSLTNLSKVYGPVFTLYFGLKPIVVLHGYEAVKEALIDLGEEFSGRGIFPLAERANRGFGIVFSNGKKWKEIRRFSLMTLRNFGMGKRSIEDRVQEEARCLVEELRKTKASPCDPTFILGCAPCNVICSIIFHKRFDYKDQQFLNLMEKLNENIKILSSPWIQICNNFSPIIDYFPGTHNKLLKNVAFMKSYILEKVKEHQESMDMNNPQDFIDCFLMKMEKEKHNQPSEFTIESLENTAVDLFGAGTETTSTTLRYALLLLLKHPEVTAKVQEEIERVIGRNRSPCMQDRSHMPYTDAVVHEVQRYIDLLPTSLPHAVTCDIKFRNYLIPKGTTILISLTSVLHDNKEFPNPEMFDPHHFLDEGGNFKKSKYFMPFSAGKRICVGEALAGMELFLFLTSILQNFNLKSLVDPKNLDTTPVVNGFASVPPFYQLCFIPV

Turning to `C[C@]12CCC(=O)C=C1C=C[C@@H]1[C@@H]2CC[C@@]2(C)[C@H]1CC[C@@]21CCC(=O)O1`, the Potency result in assay [1], in assay [2] and in assay [3] was “inactive” in each case.
For the compound `CCOC(=O)c1ccc(N)cc1`, the Potency result in assay [1], in assay [4] and in assay [3] was “inactive” each time.
In the case of `CCN(CC)CCOc1ccc2c(c1)C(=O)c1cc(OCCN(CC)CC)ccc1-2`, the Potency result in assay [1], in assay [4], in assay [3] and in assay [5] was “inactive” in each case.
For `CCCCCCCCNC(C)C(O)c1ccc(SC(C)C)cc1` (stereo not drawn), the Potency entry in assay [1], in assay [4] and in assay [5] was “inactive” throughout. Further, in assay [3], the Potency is 1.38 µM (active) and 8.49 µM (active).
For `CCO[C@@H]1O[C@H](C(COCc2ccccc2)OCc2ccccc2)[C@H](OCc2ccccc2)[C@H]1O` (stereo partly drawn), the Potency result in assay [1] and in assay [4] was “inactive” in each case. The Potency in assay [3] was 11 µM (active); in assay [5], 3.09 µM (active).
Consider `C[C@H]1O[C@@H](O[C@H]2CC[C@@]3(C)[C@H](CC[C@@H]4[C@@H]3C[C@@H](O)[C@]3(C)[C@@H](C5=CC(=O)OC5)CC[C@]43O)C2)C[C@H](O)[C@@H]1O[C@H]1C[C@H](O)[C@H](O[C@H]2C[C@H](O)[C@H](O[C@@H]3O[C@H](CO)[C@@H](O)[C@H](O)[C@H]3O)[C@@H](C)O2)[C@@H](C)O1`, for which the Potency entry in assay [1], in assay [4], in assay [3] and in assay [5] was “inactive” throughout.
For the compound `N/C(=N\N=C\c1ccc(Cl)cc1)N/N=C/c1ccc(Cl)cc1`, the Potency result in assay [1] and in assay [4] was “inactive” in each case. The Potency was 15.5 µM (active) in assay [3] and 13.8 µM (active) in assay [5].
As to `COc1ccccc1N1CCN(CCCCNC(=O)c2ccc(-c3ccc(C(C)=O)cc3)cc2)CC1`, the Potency result in assay [1], in assay [4], in assay [2] and in assay [5] was “inactive” throughout.
As to `CN(C)CCOC(c1ccc(Cl)cc1)c1ccccn1` (stereo not drawn), the Potency result in assay [1], in assay [4] and in assay [5] was “inactive” each time. Further, the Potency in assay [3] was 15.5 µM (active).
In the case of `COc1ccc2c(c1)c1c3n2CCN(C)C3=NCC1`, the Potency entry in assay [1], in assay [4], in assay [2] and in assay [5] was “inactive” throughout.
`COc1cc([C@H]2Oc3cc([C@H]4Oc5cc(O)cc(O)c5C(=O)[C@@H]4O)ccc3O[C@@H]2CO)ccc1O`: the values for the Potency in assay [1] and in assay [5] were 35.5 µM (active) and 8.71 µM (active), respectively. For the same compound, the Potency result in assay [4] and in assay [3] was “inactive” each time.
In the case of `CCCCCCCCCCCCCC[N+](C)(C)Cc1ccccc1`, the Potency entry in assay [1] and in assay [4] was “inactive” each time. Also, in assay [3], the Potency was 0.347 µM (active).
`C[C@@]12C(=O)OC(=O)[C@]1(C)C1CCC2O1`: the Potency result in assay [1], in assay [4], in assay [3] and in assay [5] was “inactive” throughout.
In the case of `O=C1OC(CN2CCOCC2)CN1/N=C/c1ccc([N+](=O)[O-])o1` (stereo not drawn), the Potency entry in assay [1], in assay [4], in assay [2] and in assay [5] was “inactive” each time.
`NC(=S)N/N=C/c1cccnc1`: the Potency result in assay [1], in assay [4], in assay [2] and in assay [5] was “inactive” each time.
Turning to `O=c1[nH]c(=O)n([C@H]2C[C@H](O)[C@@H](CO)O2)cc1F`, the Potency result in assay [1], in assay [4], in assay [3] and in assay [5] was “inactive” each time.
Turning to `CCCCCCCCCCCCSCCOCCO`, the Potency entry in assay [1], in assay [4] and in assay [2] was “inactive” in each case. For the same compound, in assay [5], the Potency is 12.3 µM (active).
For `CNCCCCOc1ccccc1Cc1ccccc1`, the Potency entry in assay [1], in assay [4] and in assay [5] was “inactive” in each case. In addition, in assay [3], the Potency was 0.692 µM (active).
Take `CCN(CC)CCOc1ccccc1C(=O)CCc1ccccc1`: the Potency result in assay [1], in assay [4] and in assay [5] was “inactive” each time. In addition, the Potency in assay [3] is 0.11 µM (active).
`c1ccc(-c2nc[nH]c2-c2ccccc2)cc1`: the Potency entry in assay [1], in assay [4], in assay [2] and in assay [5] was “inactive” each time.
With `CCN(CC)CCNc1ccc(CO)c2sc3ccccc3c(=O)c12`, the Potency entry in assay [1], in assay [4] and in assay [5] was “inactive” each time. Besides, the Potency in assay [3] was 4.36 µM (active).
With `Nc1nc(N)c(-c2ccccc2)s1`, the Potency result in assay [1], in assay [4], in assay [2] and in assay [5] was “inactive” throughout.
On to `CCC(CC)(CC(=O)Nc1cccc(/C=C/c2nc(C3CCC3)cs2)c1)C(=O)O`, for which the Potency entry in assay [1], in assay [4] and in assay [3] was “inactive” throughout.
In the case of `CC(C)(C)NC[C@H](O)COc1cccc2c1CCCC2=O`, the Potency result in assay [1], in assay [4], in assay [2] and in assay [5] was “inactive” in each case.
As to `CC[C@]12CCCN3CCc4c(n(c5ccccc45)C(=O)C1)[C@@H]32`, the Potency entry in assay [1] and in assay [4] was “inactive” throughout. Besides, in assay [3], the Potency is 0.0871 µM (active).
For the compound `CCN1CCN(C(=O)N[C@@H](C(=O)N[C@@H]2C(=O)N3C(C(=O)O)=C(CSc4nnnn4C)CS[C@H]23)c2ccc(O)cc2)C(=O)C1=O`, the Potency result in assay [1], in assay [2], in assay [3] and in assay [5] was “inactive” throughout.
For the compound `O=C(O)Cc1csc(-c2ccc(Cl)cc2)n1`, the Potency result in assay [1], in assay [2], in assay [3] and in assay [5] was “inactive” throughout.
In the case of `C[N+]12CCC(CC1)C(OC(=O)C(O)(c1ccccc1)c1ccccc1)C2` (stereo not drawn), the Potency result in assay [1], in assay [2] and in assay [5] was “inactive” throughout. Moreover, the Potency in assay [3] was 15.5 µM (active).
Take `CC(C)n1c(/C=C/[C@@H](O)C[C@@H](O)CC(=O)O)c(-c2ccc(F)cc2)c2ccccc21`: the Potency result in assay [1], in assay [2] and in assay [3] was “inactive” in each case.
On to `C[C@@H](O)[C@H]1C(=O)N2C(C(=O)O)=C([C@H]3CCCO3)S[C@H]12`, for which the Potency result in assay [1], in assay [2], in assay [3] and in assay [5] was “inactive” each time.
On to `O=C(Nc1ncc([N+](=O)[O-])s1)c1cccs1`, for which the Potency result in assay [1] and in assay [2] was “inactive” throughout. The Potency was 13.8 µM (active) in assay [3] and 9.77 µM (active) in assay [5].
For the compound `O=C(Nc1ccc([N+](=O)[O-])cc1)Nc1ccc([N+](=O)[O-])cc1`, the Potency result in assay [1], in assay [2], in assay [3] and in assay [5] was “inactive” each time.
For `CCN(CC)CCOC(=O)C(Cc1cccc2ccccc12)CC1CCCO1` (stereo not drawn), the Potency result in assay [1], in assay [2] and in assay [5] was “inactive” throughout. Moreover, the Potency in assay [3] is 3.09 µM (active) and 3.38 µM (active).
On to `CC1CCc2c(N3CCC(O)CC3)c(F)cc3c(=O)c(C(=O)O)cn1c23` (stereo not drawn), for which the Potency entry in assay [1], in assay [2], in assay [3] and in assay [5] was “inactive” each time.
Turning to `N#CCC(=O)NN`, the Potency entry in assay [1], in assay [2], in assay [3] and in assay [5] was “inactive” in each case.
As to `CC(=O)Oc1ccc(C)cc1`, the Potency entry in assay [1], in assay [2], in assay [3] and in assay [5] was “inactive” each time.
